The nature of assay [1]: qHTS assay to identify small molecule agonists of the RXR signaling pathway - cell viability counter screen (AID 1159529). Also: nearly all actives have a fitted effect of over 50% in size. Also: potency is read from the fitted curve at half-maximal effect. In a few lines: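 Same-well viability check after the LiveBLAzer FRET read: CellTiter-Glo added, luminescence measured after 30 min at room temperature. Reporter HEK 293T cells had been treated with compounds for 16 hr following a 5 hr preincubation.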

Assay [2] is described as follows: qHTS assay to identify small molecule antagonists of the retinoic acid receptor (RAR) signaling pathway (AID 1159552; also: potency is read from the fitted curve at half-maximal effect; nearly all actives have a fitted effect of over 50% in size). In a few lines:
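Readout: luciferase luminescence, 30 min post-reagent at RT. Setup: C3RL4 RARE reporter cells, compounds plus retinol 1 uM final, 6 hr incubation at 37 C and 5% CO2.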
(In general: Quantitative high-throughput screening tests each substance at several concentrations.)

A short description of assay [3]: qHTS assay to identify small molecule antagonists of the estrogen related receptor (ERR) signaling pathway from Tox21 library - cell viability counter screen (AID 1224834). Also: nearly all actives have a fitted effect of over 30% in size. Also: potency is read from the fitted curve at half-maximal effect. In a few lines:
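ERR cells, 2,000/well; 6 h settle at 37 C/5% CO2; pin-tool compound transfer in DMSO; 17.5 h at 37 C; CellTiter-Fluor, 30 min; fluorescence intensity.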

Assay [4] concerns the target Luciferin 4-monooxygenase (Photinus pyralis) (UniProt P08659). The experiment in a line: qHTS assay to identify small molecule inhibitors of firefly luciferase (AID 1224835). Also: series mostly up to about 120 µM; nearly all actives have a fitted effect of over 25% in size. In a few lines:
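Quantitative HTS format; KM concentrations of both substrates. Purified P. pyralis FLuc activity quantified from luminescence images.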

A short description of assay [5]: qHTS assay to identify small molecule agonists of the constitutive androstane receptor (CAR) signaling pathway - cell viability counter screen (AID 1224836). Also: nearly all actives have a fitted effect of over 45% in size. Also: potency is read from the fitted curve at half-maximal effect. In a few lines:
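Compound titrations (15 concentrations) went onto HepG2-CYP2B6-hCAR cells 4 h after seeding, alongside PK11195 at a final 0.75 uM; a 23 h, 37 C/5% CO2 incubation preceded CellTiter-Fluor viability measurement.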

Assay [6] can be described thus: qHTS assay to identify small molecule antagonists of the constitutive androstane receptor (CAR) signaling pathway - cell viability counter screen (AID 1224837). Also: nearly all actives have a fitted effect of over 45% in size. Also: potency is read from the fitted curve at half-maximal effect. In a few lines: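 Viability was measured with CellTiter-Fluor in a HepG2 line carrying stably transfected hCAR and a CYP2B6-2.2kb construct. Cells were exposed for 23 hr at 37 C to 15 compound concentrations with 50 nM CITCO as agonist.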

The target in assay [7] is Nuclear receptor subfamily 1 group I member 3 (Homo sapiens) (UniProt Q14994). The experiment in a line: qHTS assay to identify small molecule antagonists of the constitutive androstane receptor (CAR) signaling pathway (AID 1224838).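 Also: HepG2 cells stably expressing hCAR with CYP2B6 luciferase reporter stimulated by CITCO; nearly all actives have a fitted effect of over 40% in size.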 Also: potency is read from the fitted curve at half-maximal effect. Summed up:
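Antagonist mode used CITCO at a final 50 nM to activate CAR in human hepatoma HepG2 cells carrying stable hCAR and a 2.2 kb CYP2B6 promoter-luciferase construct. Compounds were tested at 15 concentrations over 24 h, with luminescence as the end point.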

For assay [8] the target is unchanged. The assay can be described thus: qHTS assay to identify small molecule agonists of the constitutive androstane receptor (CAR) signaling pathway (AID 1224839). Also: nearly all actives have a fitted effect of over 15% in size. Also: potency is read from the fitted curve at half-maximal effect. Summed up: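 In this screen, CAR-driven CYP2B6 promoter activity is measured by luminescence in HepG2-CYP2B6-hCAR cells after 24 h with test compounds and 0.75 uM PK11195 (final concentration).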
Assay [9] can be described thus: qHTS assay to identify small molecule antagonists of the estrogen related receptor signaling pathway with the pleiotropic PPARgamma coactivator (PGC) from Tox21 10K library - cell viability counter screen (AID 1224840; active = well fitted cell-killing curve with a large enough effect in the repeat runs, not every such curve was filed as active; also: nearly all actives have a fitted effect of over 40% in size; also: potency is read from the fitted curve at half-maximal effect). Summed up: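 Multiplexed viability counter screen in the PGC/ERR cell line: cells treated with DMSO-dissolved compounds for 17.5 hours at 37 C, then viability measured as CellTiter-Fluor fluorescence.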

Assay [10] in a line: qHTS assay to identify small molecule agonists of the estrogen related receptor signaling pathway with the pleiotropic PPARgamma coactivator (PGC) from Tox21 10K library (AID 1224842). Also: nearly all actives have a fitted effect of over 15% in size. Summed up: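 PGC/ERR reporter cells (NTP line) were seeded 2,000 per well, rested 6 h at 37 C/5% CO2, then pin-dosed with compounds in DMSO for 18 h at 37 C; luciferase read by One-Glo luminescence after 30 min at room temperature.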

The nature of assay [11]: qHTS assay to identify small molecule antagonists of the retinoid acid receptor (RAR) signaling pathway - cell viability counter screen (AID 1159551). Also: nearly all actives have a fitted effect of over 35% in size. In a few lines: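 Cells (C3RL4) are plated, incubated overnight, dosed with compound in DMSO, then given retinol at 1 uM final. After 6 h at 37 C, CellTiter-Glo is added and luminescence read following 30 min at room temperature.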

Assay [12] has as its target Thyrotropin receptor (Homo sapiens) (UniProt P16473). The experiment in a line: qHTS assay to identify small molecule agonists of the thyroid stimulating hormone receptor (TSHR) signaling pathway (AID 1224843; calls by dose curve; also: nearly all actives have a fitted effect of over 45% in size; also: potency is read from the fitted curve at half-maximal effect). Summed up:
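Using 15 concentrations per compound in triplicate, cAMP production was monitored in TSHR-HEK293 cells after 30 min compound incubation at RT; HTRF reagents followed, with fluorescence intensity recorded after 1 h.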

The nature of assay [13]: qHTS assay to identify small molecule antagonists of the estrogen related receptor (ERR) signaling pathway - cell viability counter screen (AID 1224818). Also: series mostly up to about 46 µM. Summed up: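 ERR cells, 2,000/well; 6 h settle at 37 C/5% CO2; compound pin transfer (DMSO); 17.5 h at 37 C; CellTiter-Fluor, 30 min, fluorescence read.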
A short description of assay [14]: qHTS assay to identify small molecule antagonists of the estrogen related receptor signaling pathway with the pleiotropic PPARgamma coactivator (PGC) cell viability counter screen (AID 1224822; also: series mostly up to about 46 µM). Summed up:
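Multiplexed viability counter screen run in PGC/ERR cells treated with compounds for 17.5 h at 37 C; live-cell protease signal measured by CellTiter-Fluor fluorescence.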

Assay [15] in a line: qHTS assay to identify small molecule antagonists of the estrogen related receptor (ERR) signaling pathway (AID 1224819;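 also: luminescence from an ERR-driven luciferase reporter measured with One-Glo reagent; series mostly up to about 46 µM; nearly all actives have a fitted effect of over 50% in size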). Summed up:
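qHTS in ERR cells, 2,000/well, 1536 format. Cpd (DMSO) added after 6 h settle, 18 h 37 C. One-Glo luminescence, 30 min RT.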

Assay [16] can be described thus: qHTS assay to identify small molecule agonists of the estrogen related receptor (ERR) signaling pathway (AID 1224820). In a few lines: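 Luminescence readout (One-Glo, 30 min RT) from NTP-supplied ERR cell line exposed to compounds for 18 h at 37 C. Cells seeded 2,000 per well and pre-incubated 6 h before pin-tool compound transfer.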
For assay [17], the system named is estrogen-related receptor alpha (ERRalpha) with PGC-1alpha coactivator, human. The experiment in a line: qHTS assay to identify small molecule antagonists of the estrogen related receptor signaling pathway with the pleiotropic PPARgamma coactivator (PGC) (AID 1224821; calls by dose curve;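 also: series mostly up to about 46 µM; lower luminescence signal means antagonism of PGC/ERR signalling; nearly all actives have a fitted effect of over 50% in size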). Summed up: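 PGC/ERR reporter cells; 6 h pre-incubation 37 C/5% CO2; pin-tool compound in DMSO, 18 h 37 C; One-Glo added, 30 min RT; luminescence read. qHTS antagonist mode.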

Assay [18] can be described thus: qHTS assay to identify small molecule agonists of the estrogen related receptor signaling pathway with the pleiotropic PPARgamma coactivator (PGC) (AID 1224823). Summed up: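 Luminescence readout (One-Glo, 30 min RT) from PGC/ERR cell line treated 18 h at 37 C with pin-tool-delivered DMSO compound solutions; cells plated 6 h before dosing. Quantitative HTS format.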

Assay [19] is described as follows: qHTS assay to identify small molecule antagonists of the estrogen related receptor signaling pathway with the pleiotropic PPARgamma coactivator (PGC) from Tox21 10K library (AID 1224841; call rule not given here). Summed up: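 Steps: plate 2,000 PGC/ERR cells per well; incubate 6 h at 37 C with 5% CO2; transfer compounds from DMSO stocks by pin tool; incubate 18 h at 37 C; add One-Glo; measure luminescence 30 min later.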

The structures appear in SMILES notation. “And” between values parts separate entries of the source, which are not always exact repeats. Equal values may be shown once. Results filed as inconclusive are left out. Some structures have more than one record in an assay (separate samples or runs), and their calls can disagree. The source made the active and inactive calls. Unless noted, calls follow the shape of the dose curve; as a rule, active = well fitted curve in the direction sought with a large enough effect in the repeat runs; inconclusive = weak or mixed curves; inactive = no such curve, though single readings can be large; an effect the other way counts as inactive or inconclusive.

Chain of Nuclear receptor subfamily 1 group I member 3 (Homo sapiens) (Q14994 whole entry, looked up): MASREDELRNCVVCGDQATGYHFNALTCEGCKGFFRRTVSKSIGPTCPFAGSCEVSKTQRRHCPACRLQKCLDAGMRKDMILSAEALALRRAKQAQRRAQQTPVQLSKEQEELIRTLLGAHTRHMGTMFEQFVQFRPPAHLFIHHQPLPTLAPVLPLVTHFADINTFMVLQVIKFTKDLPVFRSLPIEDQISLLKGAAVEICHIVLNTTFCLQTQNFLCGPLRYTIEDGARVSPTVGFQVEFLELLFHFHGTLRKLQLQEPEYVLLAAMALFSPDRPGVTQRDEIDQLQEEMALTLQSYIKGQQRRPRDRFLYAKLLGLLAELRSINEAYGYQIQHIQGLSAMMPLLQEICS
Chain of Thyrotropin receptor (Homo sapiens) (P16473 whole entry, looked up): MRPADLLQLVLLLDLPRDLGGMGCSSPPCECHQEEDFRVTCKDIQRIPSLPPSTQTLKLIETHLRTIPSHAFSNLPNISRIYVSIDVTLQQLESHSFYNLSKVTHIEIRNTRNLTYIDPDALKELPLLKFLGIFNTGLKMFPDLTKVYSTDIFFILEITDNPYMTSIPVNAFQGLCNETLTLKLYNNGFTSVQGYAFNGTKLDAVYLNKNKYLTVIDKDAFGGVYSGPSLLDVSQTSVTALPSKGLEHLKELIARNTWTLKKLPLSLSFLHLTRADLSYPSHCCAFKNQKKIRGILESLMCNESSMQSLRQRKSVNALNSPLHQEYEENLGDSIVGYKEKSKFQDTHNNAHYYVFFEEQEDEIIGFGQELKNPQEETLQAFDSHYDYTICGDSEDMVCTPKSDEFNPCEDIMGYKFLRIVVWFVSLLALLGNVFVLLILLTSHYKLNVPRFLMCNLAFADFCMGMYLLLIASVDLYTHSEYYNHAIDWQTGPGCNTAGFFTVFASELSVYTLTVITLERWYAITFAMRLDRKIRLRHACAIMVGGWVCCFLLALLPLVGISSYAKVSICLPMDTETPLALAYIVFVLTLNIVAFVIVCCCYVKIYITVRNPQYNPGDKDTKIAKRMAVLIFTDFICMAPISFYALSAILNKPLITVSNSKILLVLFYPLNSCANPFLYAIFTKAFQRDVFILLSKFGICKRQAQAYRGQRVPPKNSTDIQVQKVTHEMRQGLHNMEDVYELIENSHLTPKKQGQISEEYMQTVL
Chain of Luciferin 4-monooxygenase (Photinus pyralis) (P08659 whole entry, looked up): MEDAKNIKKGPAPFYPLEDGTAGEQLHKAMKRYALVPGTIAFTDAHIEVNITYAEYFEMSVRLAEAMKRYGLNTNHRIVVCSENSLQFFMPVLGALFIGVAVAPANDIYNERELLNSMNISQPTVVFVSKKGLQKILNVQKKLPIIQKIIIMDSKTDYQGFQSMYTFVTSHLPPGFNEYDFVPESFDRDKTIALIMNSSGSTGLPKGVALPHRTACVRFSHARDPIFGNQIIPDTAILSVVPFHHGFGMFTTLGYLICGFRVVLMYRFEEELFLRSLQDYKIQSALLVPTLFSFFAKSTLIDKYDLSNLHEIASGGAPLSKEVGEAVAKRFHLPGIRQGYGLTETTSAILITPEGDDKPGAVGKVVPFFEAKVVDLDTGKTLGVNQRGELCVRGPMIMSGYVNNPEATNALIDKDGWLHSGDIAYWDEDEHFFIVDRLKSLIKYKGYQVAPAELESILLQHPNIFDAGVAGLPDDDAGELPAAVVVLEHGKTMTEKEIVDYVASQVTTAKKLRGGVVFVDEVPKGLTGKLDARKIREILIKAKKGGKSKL

`O=[N+]([O-])c1ccc(Cl)c([N+](=O)[O-])c1`: the Potency in [1] was 24.9 µM (active) and 24.5 µM (active); in [2] it was 13.9 µM (active) and 12.2 µM (active); in [3] it was 24.7 µM (active) and 38.6 µM (active); in [5] it was 19.6 µM (active) and 24.3 µM (active); in assay [6], 22 µM (active) and 17.2 µM (active); in assay [7], 19.6 µM (active) and 15.4 µM (active). Also, the Potency in assay [9] was 49.3 µM (active) and 27.3 µM (active). In addition, the Potency result in assay [4], in [8] and in assay [10] was “inactive” each time.

For `ClCc1ccccn1`, the Potency result in [1], in assay [11], in assay [3], in assay [5], in assay [6] and in [7] was “inactive” each time. Further, the Potency result in assay [8], in [9] and in [12] was “inactive” in each case.

`CCC/C=N/O`: the Potency result in [1], in assay [11], in [3], in assay [4], in assay [5] and in [6] was “inactive” each time. Moreover, the Potency result in assay [7], in [8] and in assay [9] was “inactive” in each case.

Consider `CCCCCCCCCC(CC)c1ccc(S(=O)(=O)O)cc1` (stereo not given), for which the Potency entry in assay [11], in assay [14], in assay [4], in assay [5] and in assay [6] was “inactive” in each case. Further, the call in [13] was inactive. Besides, in assay [3], the Potency was 61.8 µM (active) and inactive.

With `NN=C(N)N`, the Potency entry in [1], in [11], in [14], in assay [3], in assay [5] and in [6] was “inactive” in each case. In addition, the Potency entry in assay [9] was “inactive”. Moreover, the outcome in assay [13] was inactive.

With `CCN(CC)C(=O)C(C)Oc1cccc2ccccc12` (stereo not given), the Potency result in assay [1], in [11], in assay [4], in assay [5], in assay [6] and in assay [7] was “inactive” throughout. Besides, in assay [9], the Potency result is “inactive”. Further, the Potency is 54.9 µM (active) and 61.1 µM (active) in assay [8]; “inactive and 30.6 µM (active)” in assay [12].

Regarding `CCC1(c2ccc(N)cc2)CCC(=O)NC1=O` (stereo not given), the Potency result in [1], in assay [11], in assay [15], in assay [17], in assay [14] and in [3] was “inactive” in each case. For the same molecule, the Potency result in assay [5], in assay [6], in [9], in assay [19] and in [10] was “inactive” throughout. For the same molecule, the result in assay [13], in [16] and in assay [18] was inactive.

With `COc1ccc(CO)cc1`, the Potency result in assay [1], in assay [11], in assay [3], in [5], in assay [6] and in assay [9] was “inactive” each time. For the same molecule, the Potency result in assay [12] is “inactive”.

Regarding `CCNCC`, the Potency entry in assay [1], in assay [11], in [3], in assay [4], in assay [5] and in assay [6] was “inactive” throughout. The Potency entry in [9], in [19], in assay [10] and in assay [12] was “inactive” in each case.

As for `CCOS(=O)(=O)OCC`, the Potency entry in assay [1], in [11], in [5], in assay [6], in assay [7] and in [8] was “inactive” in each case. Moreover, the Potency result in assay [9] and in [12] was “inactive” each time. Also, the Potency in assay [3] is 54.5 µM (active) and inactive.

Regarding `CC(C)=CC1C(C(=O)OCN2C(=O)C3=C(CCCC3)C2=O)C1(C)C` (stereo not given), the Potency result in assay [11], in [3], in assay [5], in assay [6], in [9] and in assay [10] was “inactive” throughout.

Turning to `c1ccc(C2CO2)cc1` (stereo not given), the Potency result in assay [1], in [11], in assay [3], in assay [5], in assay [6] and in assay [9] was “inactive” throughout. Further, the Potency entry in [12] was “inactive”.

These data come from PubChem BioAssay (Tox21).
